Source: the supplement of paper PMC12067093, “Discovery and optimisation of a covalent ligand for TRIM25 and its application to targeted protein ubiquitination” (Chemical Science, 2025)
Targets with the largest changes are over-represented here; the source holds about 21,000 in all.

Compound: Cc1cc(ccc1-c1ccccc1)C(=O)N1CCCN(CC1)C(=O)CCl [compound 10]
Experiment: probe-labelled cysteine peptide fold change vs DMSO (competition) (log2 fold change); higher = less target engagement (more negative = stronger competition)
Settings: THP-1, incubation time: 4 h
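Also: competitive profiling in live THP-1 cells: cysteine peptides tagged with an iodoacetamide desthiobiotin (IA-DTB) probe, intensity after compound treatment relative to DMSO-treated cells.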

Target	probe-labelled cysteine peptide fold change (10 µM)	probe-labelled cysteine peptide fold change (50 µM)
GBF1_Q92538_1707_IDCFLPHLRDELFK (UniProt Q92538)	-0.0239	-0.111
HERC2_O95714_1201_ERDDHEELAWPGIMESFFTGQNCR (UniProt O95714)	-0.0998	-0.244
GTF2I_P78347_475_MVDQLFCK (UniProt P78347)	-0.213	0.51
HDHD5_Q9BXW7_392_DLCFSPGLMEASHVVNDVNEAVQLVFRK (UniProt Q9BXW7)	-0.183	-1.22
FHL1_Q13642_150_GEDFYCVTCHETK (UniProt Q13642)	0.107	-0.0472
HDAC10_Q969S8_23_LLWDDPECEIERPER (UniProt Q969S8)	-0.294	-0.208
HDAC4_P56524_777_LAVGCVVELVFK (UniProt P56524)	0.157	0.082
GNAI2_P04899_326_EIYTHFTCATDTK (UniProt P04899)	0.0663	-0.0637
GTF3C4_Q9UKN8_376_CVPLYHPYQK (UniProt Q9UKN8)	0.0788	0.144
HINT1_P49773_38_CLAFHDISPQAPTHFLVIPK (UniProt P49773)	0.0727	0.0613
GFPT1_Q06210_264_VDSTTCLFPVEEK (UniProt Q06210)	-0.0167	0.203
GRHPR_Q9UBQ7_29_AADCEVEQWDSDEPIPAK (UniProt Q9UBQ7)	-0.563	-0.167
FYCO1_Q9BQS8_293_LTCLVAELQK (UniProt Q9BQS8)	0.0275	0.224
GSPT1_P15170_464_TAGTICLETFK (UniProt P15170)	0.00954	0.0941
